Data from PubChem BioAssay AID1942 (Johns Hopkins Ion Channel Center, 2009).
Screen size: about 2,400 compounds; about 580 (24%) were called active. The list is a sample of the results. Unmarked numbers belong to inactive results.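 The calls were made as follows: active = activity change at or above the mean plus 3 SD of buffer wells without dofetilide, per plate; inactive = the rest.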

Target: Potassium voltage-gated channel subfamily KQT member 2 (Rattus norvegicus) (UniProt O88943)
Assay: rat KCNQ2 channel activation by compounds alone, confirmation, counter-screen for hERG block protector project, cell-based, CHO, FluxOR thallium flux (AID 1942);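 also: normalized value minus buffer-control mean plus three SD of buffer wells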
Settings: CHO-KCNQ2 cells, FluxOR thallium flux fluorescence; at 10 µM; hits give high values

Sequence of Potassium voltage-gated channel subfamily KQT member 2 (Rattus norvegicus) (O88943 whole entry, looked up): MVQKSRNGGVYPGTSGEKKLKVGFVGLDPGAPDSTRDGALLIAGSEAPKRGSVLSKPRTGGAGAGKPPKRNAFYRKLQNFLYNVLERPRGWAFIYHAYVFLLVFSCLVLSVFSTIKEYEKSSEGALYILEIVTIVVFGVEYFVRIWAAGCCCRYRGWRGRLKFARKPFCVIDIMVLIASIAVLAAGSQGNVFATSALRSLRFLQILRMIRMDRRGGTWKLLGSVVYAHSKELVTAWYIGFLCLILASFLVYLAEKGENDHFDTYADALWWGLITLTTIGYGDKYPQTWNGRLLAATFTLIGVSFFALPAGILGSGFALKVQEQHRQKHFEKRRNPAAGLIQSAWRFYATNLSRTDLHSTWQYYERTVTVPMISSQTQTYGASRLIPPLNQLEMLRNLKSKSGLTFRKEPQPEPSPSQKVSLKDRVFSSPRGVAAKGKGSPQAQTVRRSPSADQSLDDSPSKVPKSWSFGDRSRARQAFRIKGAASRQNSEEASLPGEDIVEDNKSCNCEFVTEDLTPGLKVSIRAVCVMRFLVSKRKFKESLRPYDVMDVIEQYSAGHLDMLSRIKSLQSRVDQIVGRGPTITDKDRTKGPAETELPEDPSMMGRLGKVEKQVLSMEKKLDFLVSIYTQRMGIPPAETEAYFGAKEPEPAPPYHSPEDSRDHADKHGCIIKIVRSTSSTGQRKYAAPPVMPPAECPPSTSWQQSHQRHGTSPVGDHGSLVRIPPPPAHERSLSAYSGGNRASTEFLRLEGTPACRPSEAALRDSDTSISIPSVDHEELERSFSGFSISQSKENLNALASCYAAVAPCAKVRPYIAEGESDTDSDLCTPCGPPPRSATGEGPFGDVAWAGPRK

| SMILES | activity change, less the hit threshold |
| --- | --- |
| COCCn1c(=S)[nH]c2sc3c(c2c1=O)CCCC3 | 31.9% (active) |
| C/C(O)=C/c1nc2ccccc2[nH]c1=O | -16.5% |
| CCOC(=O)c1nnn(CC(=O)Nc2cccc(F)c2)c1C(=O)OCC | -9.5% |
| CSc1nc2c(c(=O)[nH]1)C(c1ccccc1Cl)CC(=O)N2 (stereo unspecified) | -20.4% |
| O=C(O)CN1C(=O)C(=O)N(Cc2ccc(C(F)(F)F)cc2)C1=O | -4.3% |
| CCC1(C)CC2(CCCN(CCC(=O)c3ccccc3)C2)CCO1 (stereo unspecified) | -25% |
| O=C(Nc1ccc(NC(=O)C2CC2)nc1)c1cccs1 | -16.2% |
| CCOc1ccc2[nH]c(=O)c(CN(Cc3ccc(C)cc3)C(=O)N3CCCC3)cc2c1 | -12.4% |
| Cc1oc2ccc(OCc3ccc(Cl)cc3)cc2c1C(=O)O | -3.6% |
| Cc1nc(-c2cc(C#N)c(Sc3ccc(Cl)cc3Cl)nc2C)cs1 | -16.9% |
| Oc1ccc(N2CCN(C(c3cccnc3)c3nnnn3Cc3ccccc3)CC2)cc1 (stereo unspecified) | -10.2% |
| COc1cc(Cl)c(C)cc1NC(=O)CSc1sc2c(O)cc(=O)[nH]c2c1C#N | -11.4% |
| O=C(COc1cccc(-n2cnnn2)c1)Nc1ccc([N+](=O)[O-])cc1 | -13.3% |
| CCc1ccc2nc(NC(=O)c3cc(C)on3)sc2c1 | -6.5% |
| S=C(NCCc1ccccc1)NCCN1CCOCC1 | -16.4% |
| CN(C(=S)NC(=O)c1ccc(Cl)cc1)C1CCCCC1 | 4.8% (active) |
| CN(C)c1ccc(N=Nc2ccc(C(=O)O)cc2)cc1 | -18.5% |
| CCOc1cc(/C=C2/C(=O)ON=C2C)ccc1O | -11.8% |
| Cc1ccc(Cn2c(=S)[nH]c3ccccc3c2=O)cc1 | -6.4% |
| CN1CCN(S(=O)(=O)c2cccc(S(=O)(=O)c3ccc(Cl)cc3)c2)CC1 | -17.8% |
| O=S(=O)(NC(=S)NC1CCCCC1)c1ccc(Br)cc1 | 5.4% (active) |
| O=C(N1CCOCC1)N1CCC(c2nc(-c3ccc(S(=O)(=O)N4CCOCC4)cc3)no2)CC1 | -23.6% |
| Cc1cc(C(=O)NP(=O)(N2CCOCC2)N2CCOCC2)c(C)n1-c1ccc(Br)cc1 | -22% |
| Cc1cccc(C)c1NC(=O)Cn1cnc2c(=O)n(C)c(=O)n(C)c21 | -15.2% |
| N#Cc1cccc(N=c2ssnc2Cl)c1 | -15.2% |
| Cc1ccccc1OC(=O)n1c(=S)oc2cc(Cl)ccc21 | 9.7% (active) |

| SMILES | activity change, less the hit threshold |
| --- | --- |
| CC(C1CC2CCC1C2)n1c(-c2cccs2)n[nH]c1=S (stereo unspecified) | -7.9% |
| O=C(N/N=C/c1ccc(Sc2ccccn2)o1)c1cc2ccccc2cc1O | -4.5% |
| Cc1ccc(/C=N/NC(=O)c2cc3ccccc3cc2O)o1 | 77.9% (active) |
| CCc1ccc(/C=N/NC(=O)c2nnn(-c3nonc3N)c2C(C)C)cc1 | -25.3% |
| CCOC(=O)NC(=S)Nc1ccc(C(C)(C)C)cc1 | 1% (active) |
| Cc1ccc(/C=N/NC(=O)c2cc(C)oc2C)o1 | -17.8% |
| Cc1cc(C)nc(NS(=O)(=O)c2ccc(NC(=O)Cc3ccccc3)cc2)n1 | -11.1% |
| O=C(CCN1C(=O)/C(=C\C=C\c2ccccc2)SC1=S)Nc1ccc(C(=O)O)cc1 | -12.3% |
| COCCN(C(=O)CSc1nnc(C)n1Cc1ccccc1)c1c(N)n(CC(C)C)c(=O)[nH]c1=O | -21.8% |
| O=C(c1cncc(Br)c1)N1CCc2ccccc2C1 | -24.3% |
| COC(=O)C(C)Sc1nnc(Cc2cc(=O)[nH]c(=O)[nH]2)n1-c1cccc(OC)c1 (stereo unspecified) | -15.6% |
| COC(=O)c1ccccc1NC(=O)C1CCCN(S(C)(=O)=O)C1 (stereo unspecified) | -18.8% |
| C=CCn1c(=S)[nH]c2cc(-c3ccccc3)sc2c1=O | -4.4% |
| CCCCN(CCCC)C(=S)NC(=O)c1ccccc1Cl | 89.6% (active) |
| CC[C@@H](C(=O)[C@@H](C)[C@@H](O)[C@H](C)CCc1ccc(C)c(O)c1C(=O)O)[C@H]1O[C@](CC)([C@H]2CC[C@](O)(CC)[C@H](C)O2)C[C@@H]1C | 155% (active) |
| CC(NC(=O)COC(=O)C1CCC1)c1ccccc1 (stereo unspecified) | -21.4% |
| Nn1c(SCC(=O)Nc2ccc(OC(F)F)cc2)nnc1-c1ccco1 | -14.7% |
| CC(C)Oc1ccc(CNC(=O)C2CCN(C(=O)N3CCOc4ccccc43)CC2)cc1 | -20.2% |
| COc1cccc(-n2nc(C(=O)O)c3ccccc3c2=O)c1 | 3.7% (active) |
| COC(=O)c1ccc(C(=O)NC(=S)Nc2nc3c(s2)CCCC3)cc1 | 16% (active) |
| COCCOC(=O)C1=C(C)Nc2ncnn2C1c1ccc(F)cc1 (stereo unspecified) | -22% |
| CCc1ccc(NC(=O)C(=O)NNC(=O)c2cccc(OC)c2)cc1 | 62.3% (active) |
| COc1cc(C2C(C#N)=C(N)Oc3c2ccc2ccccc32)ccc1OCC(=O)Nc1ccc(C)cc1 (stereo unspecified) | -15.1% |
| N#C/C(=N/Nc1ccc([N+](=O)[O-])cc1)C(=N)N1CCCCC1 | -6.1% |
| CC(C)C(=O)Nc1ccc(NC(=O)CCc2ccccc2)cn1 | -23.2% |
